# Experimental data: the antibiotic and cytotoxicity screens of Wong et al. (2023)
# About 3,300 (8.5%) of roughly 39,000 compounds were called active. The sample as a whole holds a higher share of actives than the screen did.
# System: HepG2
# Experiment: cytotoxicity call (relative viability < 0.9)
# Conditions: 10 µM
row,Compound,cytotoxicity call
1,O=C(C[C@@H]1C=C[C@H](NC(=O)c2ccc(F)cc2)[C@H](CO)O1)NCc1ccncn1,inactive
2,C[C@@H]1CN([C@@H](C)CO)C(=O)c2cccc(NC(=O)C3CCCCC3)c2O[C@H]1CN(C)Cc1ccc(-c2ccccc2)cc1,inactive
3,CN1C(=S)N[C@@H]2CS(=O)(=O)C[C@@H]21,inactive
4,CSc1cccc(NC(=O)/C=C/c2ccc(C(C)C)cc2)c1,inactive
5,NC(=O)NN=Cc1ccc([N+](=O)[O-])o1,active
6,C[C@@H]1CCCCO[C@@H](CN(C)Cc2ccc(C(F)(F)F)cc2)[C@H](C)CN([C@H](C)CO)C(=O)c2cc(NC(=O)Nc3ccccc3)ccc2O1,active
7,O=C(C[C@H]1CC[C@H]2[C@@H](COC[C@H](O)CN2S(=O)(=O)c2ccc(F)cc2)O1)N[C@H]1CCN(Cc2ccccc2)C1,inactive
8,Cc1cc(C(=O)Nc2cccc3c2O[C@@H](CN(C)S(=O)(=O)c2ccc(F)cc2)[C@@H](C)CN([C@H](C)CO)C3=O)n(C)n1,inactive
9,C[C@H](CO)N1C[C@H](C)[C@@H](CN(C)C(=O)Nc2ccc(C(F)(F)F)cc2)OCCCC[C@H](C)Oc2ccc(NS(=O)(=O)c3cn(C)cn3)cc2C1=O,inactive
10,Cc1cc(C(=O)Nc2cccc3c2O[C@H](CN(C)S(=O)(=O)c2cccs2)[C@@H](C)CN([C@H](C)CO)C3=O)n(C)n1,inactive
11,COc1cc2nc(N3CCN(C(=O)c4ccco4)CC3)nc(N)c2cc1OC.Cl,active
12,C[C@H](CO)N1C[C@H](C)[C@@H](CN(C)C(=O)Nc2ccccc2)Oc2ccc(NC(=O)Nc3ccc(C(F)(F)F)cc3)cc2CC1=O,inactive
13,Cc1ccc(S(=O)(=O)Nc2cccc3c2O[C@H](CN(C)C(=O)Nc2cccc4ccccc24)[C@@H](C)CN([C@H](C)CO)C3=O)cc1,inactive
14,C[C@@H]1CCCCO[C@@H](CN(C)C(=O)CCCN(C)C)[C@@H](C)CN([C@H](C)CO)C(=O)c2cc(NS(C)(=O)=O)ccc2O1,inactive
15,C[C@H]1CN([C@@H](C)CO)C(=O)Cc2cc(NS(=O)(=O)c3ccccc3)ccc2O[C@@H]1CN(C)Cc1ccc(Oc2ccccc2)cc1,inactive
16,C[C@@H]1CCCCO[C@@H](CN(C)Cc2ccccc2)[C@H](C)CN([C@H](C)CO)C(=O)c2cc(NC(=O)Nc3cccc4ccccc34)ccc2O1,inactive
17,C[C@H]1CN([C@@H](C)CO)C(=O)c2cc(NC(=O)Nc3ccccc3)ccc2O[C@@H]1CN(C)Cc1ccc(C(F)(F)F)cc1,active
18,C[C@H](C(=O)N(C)C[C@@H]1OCc2ccccc2-c2c(n(C)c3ccccc23)C(=O)N([C@H](C)CO)C[C@H]1C)c1ccccc1,inactive
19,Cc1ccc2c(c1)c1nc3ccccc3nc1n2Cc1ccccc1,inactive
20,C[C@@H]1CN([C@@H](C)CO)C(=O)Cc2cc(NS(=O)(=O)c3ccc(Cl)cc3)ccc2O[C@@H]1CN(C)C,inactive
